Results on eight compounds are retold here after PubChem BioAssay (NCI).

Some test systems named below: HT29 colon; SNB-75 CNS; SNB-19 CNS; U251 CNS; PC-3 prostate; SK-MEL-5 melanoma; UACC-62 melanoma; LOX IMVI melanoma; SK-MEL-28 melanoma; SK-MEL-2 melanoma; EKVX NSCLC; SN12C renal; UO-31 renal; TK-10 renal; ACHN renal; A498 renal; CCRF-CEM leukemia; MOLT-4 leukemia; SR leukemia; CAKI-1 renal.
What all share (experiment): NCI-60 one-dose screen, 48 h (100 = growth as untreated, 0 = no growth, -100 = all killed)
Holding throughout (settings): 10 µM

About 83,000 compounds went through this panel and 20% of them were active in at least one assay; those are over-represented in the sample as a whole.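 Assay: single dose, 48 h. Readout: percent growth (0 = no net growth; negative = cell death). Active: <10.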 A number with no mark means an inactive call. Calls of active or inactive are those of the source.

For the compound `Fc1ccc(-c2nnc(-c3c(-c4ccc(F)cc4)nc4ccccn34)o2)cc1`, the growth was 79.2% in the experiment on HT29 colon; 37.4% in the experiment with SNB-75 CNS; 92.8% in the experiment with SNB-19 CNS; 81.2% in the experiment on U251 CNS; 84.6% with PC-3 prostate; 80.4% in the experiment on SK-MEL-5 melanoma. The growth with UACC-62 melanoma was 92.2%; in the experiment with LOX IMVI melanoma it was 65.4%; with SK-MEL-28 melanoma, 85%; in the experiment with SK-MEL-2 melanoma, 120%; in the experiment with EKVX NSCLC, 95.3%; with SN12C renal it was 77.2%. Moreover, the growth with UO-31 renal is 83.8%; with TK-10 renal, 102%; with ACHN renal, 83.2%; in the experiment on A498 renal, 62%; in the experiment on CCRF-CEM leukemia it was 95.4%; in the experiment on MOLT-4 leukemia it was 100%. Also, in the experiment with SR leukemia, the growth was 47.3%.
For `CC(C)=CCc1cc(O)cc2c1OC(C=C(C)C)C1=C2C(=O)C2=C(C1=O)S(=O)(=O)CCN2` (configuration not stated), the growth in the experiment with HT29 colon was 64.8%; in the experiment on SNB-75 CNS, 72.2%; in the experiment with SNB-19 CNS, 46.2%; with U251 CNS it was -14.3% (active); in the experiment on PC-3 prostate, 6.32% (active); with SK-MEL-5 melanoma, 16.2%. Moreover, the growth with UACC-62 melanoma was 9.11% (active); in the experiment with LOX IMVI melanoma it was 4.91% (active); in the experiment on SK-MEL-28 melanoma, 36.8%; in the experiment on SK-MEL-2 melanoma, 28.8%; with EKVX NSCLC it was 50.2%; in the experiment on SN12C renal, -44.1% (active). Also, the growth in the experiment on UO-31 renal is 54%; in the experiment on TK-10 renal, 122%; with ACHN renal, 73.1%; with A498 renal, 103%; with CCRF-CEM leukemia, -11.9% (active); with MOLT-4 leukemia, -43.2% (active). For the same compound, in the experiment on SR leukemia, the growth was 3.79% (active).
`CCCCOC(=O)Oc1ccc(C(=O)Oc2ccc(OCC)cc2)cc1`: the growth in the experiment on HT29 colon is 108%; in the experiment with SNB-75 CNS, 111%; in the experiment with SNB-19 CNS, 102%; with U251 CNS, 88.9%; in the experiment with PC-3 prostate, 93.2%; with SK-MEL-5 melanoma, 102%. For the same compound, the growth in the experiment with UACC-62 melanoma was 104%; with LOX IMVI melanoma, 96.3%; in the experiment on SK-MEL-28 melanoma, 109%; with SK-MEL-2 melanoma, 112%; in the experiment on EKVX NSCLC, 98%; with SN12C renal it was 95.3%. Moreover, the growth was 85.6% in the experiment with UO-31 renal; 117% in the experiment on TK-10 renal; 90.2% in the experiment with ACHN renal; 87.1% with CAKI-1 renal; 8.77% (active) in the experiment with CCRF-CEM leukemia; 111% in the experiment on MOLT-4 leukemia. Further, the growth in the experiment on SR leukemia was 107%.
For the compound `CS(=O)(=O)Nc1cccc(-c2cc(-c3ccccc3Cl)c(C#N)c(N)n2)c1`, the growth in the experiment with HT29 colon was 15.6%; in the experiment on SNB-75 CNS, -26.4% (active); with SNB-19 CNS, 49%; with U251 CNS, 24.7%; in the experiment on PC-3 prostate it was 22.3%; in the experiment with SK-MEL-5 melanoma, 30.9%. Moreover, the growth in the experiment with UACC-62 melanoma is 42.8%; with LOX IMVI melanoma, 43.7%; in the experiment on SK-MEL-28 melanoma, 69.1%; in the experiment with SK-MEL-2 melanoma it was 38.5%; in the experiment with EKVX NSCLC, 27%; with SN12C renal, 51.6%. For the same compound, the growth in the experiment on UO-31 renal was 26%; with TK-10 renal, 63.5%; in the experiment with ACHN renal it was 46.8%; with CAKI-1 renal, 16.1%; in the experiment with CCRF-CEM leukemia, 20.6%; in the experiment with MOLT-4 leukemia it was 24.6%. Also, in the experiment on SR leukemia, the growth is 23.9%.
Turning to `CCCCN(CCCC)CCCCCCCCC(O)c1cc2ccccc2c2ccccc12` (configuration not stated), the growth was 32.9% with HT29 colon; 61.8% with SNB-75 CNS; 67.9% in the experiment on SNB-19 CNS; 49.3% with U251 CNS; 45.2% with PC-3 prostate; 70% with SK-MEL-5 melanoma. The growth in the experiment with UACC-62 melanoma is 61.8%; in the experiment on LOX IMVI melanoma it was 49.2%; in the experiment with SK-MEL-28 melanoma it was 79.6%; in the experiment with SK-MEL-2 melanoma, 84.7%; with EKVX NSCLC, 60.4%; in the experiment on SN12C renal it was 64.9%. In addition, the growth in the experiment on UO-31 renal is 52.3%; with TK-10 renal, 79%; with ACHN renal, 59.9%; in the experiment on A498 renal, 46%; in the experiment on CCRF-CEM leukemia, 37.4%; with MOLT-4 leukemia, 39%. For the same compound, the growth in the experiment with SR leukemia was 37.6%.
As for `CCCCC(CCCCCC(CCCC)NCc1ccc2c(c1)OCO2)NCc1ccc2c(c1)OCO2` (configuration not stated), the growth in the experiment with HT29 colon was -100% (active); in the experiment with SNB-75 CNS, -100% (active); in the experiment on SNB-19 CNS, -100% (active); with U251 CNS, -95.3% (active); in the experiment on PC-3 prostate it was -100% (active); in the experiment on SK-MEL-5 melanoma it was -100% (active). Moreover, the growth was -95.4% (active) in the experiment with UACC-62 melanoma; -96.8% (active) in the experiment with LOX IMVI melanoma; -100% (active) in the experiment on SK-MEL-28 melanoma; -87.2% (active) with SK-MEL-2 melanoma; -75.2% (active) in the experiment with EKVX NSCLC; -92.6% (active) in the experiment with SN12C renal. Further, the growth in the experiment with UO-31 renal was -100% (active); with TK-10 renal, -88% (active); in the experiment with ACHN renal it was -100% (active); in the experiment with CAKI-1 renal it was -87.9% (active); with CCRF-CEM leukemia it was -32.8% (active); in the experiment on MOLT-4 leukemia, -66.7% (active). In the experiment on SR leukemia, the growth was -64.8% (active).
For `CCN1CCC(CCOC)(CN2c3ccccc3Sc3ccc(Cl)cc32)C1` (configuration not stated), the growth is 7.66% (active) with HT29 colon; 47.8% in the experiment with SNB-75 CNS; 70.8% in the experiment on SNB-19 CNS; 40.5% in the experiment with U251 CNS; 35.7% in the experiment with PC-3 prostate; -49.1% (active) with SK-MEL-5 melanoma. Further, the growth with UACC-62 melanoma was -46.7% (active); with LOX IMVI melanoma, -5.49% (active); in the experiment on SK-MEL-28 melanoma, 58.2%; with SK-MEL-2 melanoma it was 88.5%; in the experiment on EKVX NSCLC it was 56.7%; in the experiment on SN12C renal it was 59.7%. The growth is 8.09% (active) in the experiment with UO-31 renal; 64.1% in the experiment on TK-10 renal; 47.2% with ACHN renal; 56.6% in the experiment on A498 renal; 30.5% with CCRF-CEM leukemia; 22.5% in the experiment on MOLT-4 leukemia. Besides, the growth with SR leukemia was 40.4%.
With `Cc1cc(N(CCCNc2ccnc3cc(Cl)ccc23)Cc2cccs2)nc(Cl)n1`, the growth is 7.06% (active) in the experiment with HT29 colon; 49.2% in the experiment with SNB-75 CNS; 76.1% with SNB-19 CNS; 40% with U251 CNS; 40.4% in the experiment with PC-3 prostate; -14.9% (active) in the experiment with SK-MEL-5 melanoma. The growth was 47.5% in the experiment on UACC-62 melanoma; 8.99% (active) in the experiment with LOX IMVI melanoma; 81.5% with SK-MEL-28 melanoma; 64.7% in the experiment on SK-MEL-2 melanoma; 48% in the experiment on EKVX NSCLC; 58.4% in the experiment on SN12C renal. Also, the growth in the experiment on UO-31 renal is 27.8%; in the experiment with TK-10 renal, 50.4%; in the experiment with ACHN renal, 56.7%; in the experiment on A498 renal it was 28.5%; with CCRF-CEM leukemia, 42%; in the experiment on MOLT-4 leukemia, 11.2%. Further, in the experiment on SR leukemia, the growth is 0.473% (active).
